Sampled rows, rich in hits. Any-hit rate of the full collection: about 6.3%.
S2 tox: reduces viability in counter-screen for ATXN expression inhibitors | S2 cells (HEK-293 line with an ATXN2-luciferase reporter) viability, CellTiter-Fluor protease fluorescence, 24 h | Potency, µM (highest dose often 56.7 µM), hits mostly cytotoxic | actives 0.49% (n = 400,000); also: nearly all actives have a fitted effect of over 40% in size
TGFb SMAD3 inh: inhibitors of TGF-b signaling; HepG2 CAGA-GFP TGF-b/SMAD3 reporter, GFP fluorescence, 18 h; TGF-beta stimulated, 500 pg/mL final; Potency, µM (doses to about 46.1 µM), for the others: top-dose activity, negative = inhibition, actives largely listed as inhibitors; actives 1.2% (n = 410,000); AID 588855; also: % is scaled to controls: 0 for no effect and ±100 for the full control effect; nearly all actives have a fitted effect of over 65% in size
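Inhibition was scored as loss of TGF-beta-induced (500 pg/mL final, 18 hours, 37 degrees C) GFP in HEPG2 cells carrying a CAGA-GFP reporter, in DMEM with 1% FBS. Well GFP was summed per cell; Activity was normalised to unstimulated and stimulated DMSO wells, then concentration-response fitting.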
VP16 counter: Gal4-VP16 reporter inhibition counter-screen | Drosophila S2 Gal4-VP16 UAS-luciferase, luminescence, 20 h | Potency, µM (series often up to 53.6 µM), without a hit: top-dose activity, negative = inhibition, actives largely listed as inhibitors | actives 3.5% (n = 310,000);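 also: Gal4-VP16 expression switched on by copper sulfate through the metallothionein promoter; % is scaled to controls: 0 for no effect and ±100 for the full control effect; nearly all actives have a fitted effect of over 50% in size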
RORgamma inh: ROR gamma (mouse) transcription inhibition | Potency, µM (top dose mostly 53.6 µM), inactives show at the top dose activity change, negative = inhibition, hits mostly inhibitors | actives 5.4% (n = 310,000) | Drosophila S2 Gal4-RORgamma UAS-luciferase reporter, 20 h; also: % is scaled to controls: 0 for no effect and ±100 for the full control effect; nearly all actives have a fitted effect of over 60% in size
Target sequence (P51450 whole entry, looked up, the tested form may be a part): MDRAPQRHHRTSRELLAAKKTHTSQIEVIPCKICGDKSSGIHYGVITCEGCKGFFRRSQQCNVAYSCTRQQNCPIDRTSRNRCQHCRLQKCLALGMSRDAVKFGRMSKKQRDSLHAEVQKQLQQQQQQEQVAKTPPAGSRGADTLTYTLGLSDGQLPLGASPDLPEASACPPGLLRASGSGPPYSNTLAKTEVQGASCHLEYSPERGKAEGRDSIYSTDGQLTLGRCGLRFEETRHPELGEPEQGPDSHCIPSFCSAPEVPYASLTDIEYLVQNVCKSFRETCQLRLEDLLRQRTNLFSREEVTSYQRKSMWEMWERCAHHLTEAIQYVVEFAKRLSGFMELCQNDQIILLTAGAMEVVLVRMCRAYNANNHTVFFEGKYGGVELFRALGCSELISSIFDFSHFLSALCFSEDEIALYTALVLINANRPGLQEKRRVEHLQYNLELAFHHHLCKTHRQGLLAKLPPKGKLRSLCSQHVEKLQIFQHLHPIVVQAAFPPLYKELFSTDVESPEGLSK
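Stable Schneider cell line, Gal4 DNA-binding domain fused to ROR gamma, UAS-luciferase. Cmpd 1 hr RT → CuSO4 700 uM final → 20 hr RT → luciferase reagent 10 min → luminescence.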
HepG2 viability: kills HepG2 cells in TGF-b inhibitor counter-screen; HepG2 CAGA-GFP viability, ATP luminescence, 18 h; Potency, µM (top dose mostly 46.1 µM), for inactives: at the highest dose activity change, negative = cytotoxicity, actives largely listed as cytotoxic; actives 0.76% (n = 410,000); AID 588856
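CellTiter-Glo luminescence gave cytotoxicity after 18 hours at 37 degrees C. The cells were HepG2 CAGA-GFP in 1% FBS DMEM, stimulated with 500 pg/mL TGF-beta after compound addition. %Activity was normalised to no-cell wells (complete cell-killing) and DMSO (no toxicity), and curves were fitted and classified.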
ATXN2 expr inh: inhibitors of ATXN2 expression | HEK-293 ATXN2-luciferase reporter, luminescence, 24 h | Potency, µM (highest dose often 57 µM), for the others: at the top dose activity change, negative = inhibition, most hits filed as inhibitors | actives 0.72% (n = 360,000); also: % is scaled to controls: 0 for no effect and ±100 for the full control effect; nearly all actives have a fitted effect of over 55% in size
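qHTS (up to 57 uM final) was run with 24 h compound exposure of reporter cells at 37 °C. Each well was multiplexed: SteadyGlo luminescence measured ATXN2-luciferase expression after a fluorogenic Gly-Phe-AFC viability readout (25 uM final).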
Numbers without * were called inactive; [ ] = remark or other dose. Calls follow the shape of the dose curve; as a rule, active = well fitted curve in the direction sought with a large enough effect; inconclusive = small, poorly fitted or top-dose-only effect, or another doubt; inactive = no such curve, though single readings can be large; an effect the other way counts as inactive or inconclusive. Potency is read from the fitted curve at half-maximal effect.

Results for CC(NC(=O)C(C)N1CCN(S(=O)(=O)c2ccccc2)CC1)c1ccccc1 (configuration not stated) ?
S2 tox: inactive; TGFb SMAD3 inh: 7%; HepG2 viability: 2%; ATXN2 expr inh: 4%

What do the screens show for `COc1ccc(C(=O)/C=C/C(=O)N(CC(=O)NC2CCCCC2)CC2CCCO2)c(O)c1` (configuration not stated)?
S2 tox: 4µM*; TGFb SMAD3 inh: inconclusive; VP16 counter: 3.2µM*; RORgamma inh: 6.3µM*; HepG2 viability: 13µM*; ATXN2 expr inh: 3.8µM*

What do the screens show for `CCCNC(=O)c1csc(Nc2cccc3ccccc23)n1`?
S2 tox: inconclusive; TGFb SMAD3 inh: -8%; VP16 counter: 0%; RORgamma inh: 25%; HepG2 viability: -17%

How did COCCCNC(=S)N/N=C/c1ccc(OC)c(Br)c1 do in these assays?
S2 tox: inactive; TGFb SMAD3 inh: 12%; VP16 counter: 11µM*; RORgamma inh: 1µM*; HepG2 viability: 4%; ATXN2 expr inh: 0%

How did CC1(C)C2CCC(C2)C1C/C=N/NC(N)=S (configuration not stated) do in these assays?
S2 tox: inactive; TGFb SMAD3 inh: inconclusive; VP16 counter: 4µM*; RORgamma inh: 1.8µM*; HepG2 viability: -41%; ATXN2 expr inh: -29%

What do the screens show for `C[C@H](CO)N1C[C@H](C)[C@@H](CN(C)S(=O)(=O)c2cccs2)Oc2ccc(NC(=O)Nc3ccc4c(c3)OCO4)cc2C1=O`?
S2 tox: inactive; TGFb SMAD3 inh: -45%; HepG2 viability: -2%; ATXN2 expr inh: -7%

Results for Cc1nn(C(C)C(=O)NC2CCCCC2)c(=O)c2nn(-c3ccccc3)c(C)c12 (configuration not stated) ?
S2 tox: inactive; TGFb SMAD3 inh: 14%; VP16 counter: 6%; RORgamma inh: -2%; HepG2 viability: 1%

How did Cc1ccc(NC(=O)c2nc[nH]c2C(=O)NCC(=O)OC(C)(C)C)cc1 do in these assays?
S2 tox: inactive; TGFb SMAD3 inh: -4%; VP16 counter: inconclusive; RORgamma inh: 6.3µM*; HepG2 viability: -21%; ATXN2 expr inh: 0%

Results for CCN1CCN(Cc2ccc(NC(=O)c3ccc(C)c(NC(=O)c4csc(-c5ccncc5)n4)c3)cc2C(F)(F)F)CC1 ?
S2 tox: inconclusive; TGFb SMAD3 inh: inconclusive; VP16 counter: -5%; RORgamma inh: -3%; HepG2 viability: 16µM*; ATXN2 expr inh: 0%

How did CC(C)(C)S(=O)(=O)c1cnc2c(-c3ccc(F)cc3)cnn2c1N do in these assays?
S2 tox: inconclusive; TGFb SMAD3 inh: -9%; VP16 counter: -4%; RORgamma inh: 4.5µM*; HepG2 viability: 4%; ATXN2 expr inh: 8%

What do the screens show for `Cc1nc2cc(NC(=O)Nc3cccc4ccccc34)ccc2n1C`?
S2 tox: inactive; TGFb SMAD3 inh: 4%; VP16 counter: -3%; RORgamma inh: -14%; HepG2 viability: -3%; ATXN2 expr inh: 37%[11.3 µM]

Results for CCOc1ccc(/C=C/c2[nH]c(=O)[nH]c(=O)c2[N+](=O)[O-])cc1 ?
S2 tox: inactive; TGFb SMAD3 inh: -7%; VP16 counter: 3%; RORgamma inh: -24%[1.91 µM]; HepG2 viability: 6%; ATXN2 expr inh: 12%

Results for O=C(NCc1ccc(F)cc1)c1cnc(N2CCCCC2)c2ccccc12 ?
TGFb SMAD3 inh: -23%; HepG2 viability: -19%

How did C=CCNC(=S)N1CCN(c2ncc(C(F)(F)F)cc2Cl)CC1 do in these assays?
S2 tox: inactive; TGFb SMAD3 inh: -18%; VP16 counter: 9%; RORgamma inh: -38%; HepG2 viability: -20%; ATXN2 expr inh: -24%

What do the screens show for `COC(=O)[C@@H]1CCCN1Cc1ccc2c(c1)CN(Cc1cccn1-c1ccccn1)CCO2`?
S2 tox: inactive

Results for COc1ccc(C=NNC(=S)NN=Cc2ccc(OC)c(OC)c2)cc1OC ?
S2 tox: inactive; TGFb SMAD3 inh: -1%; HepG2 viability: -11%; ATXN2 expr inh: 4%

Results for Cn1ccc2c(N(Cc3ccccc3)Cc3ccccc3)cc3c(c21)C1CCC3O1 (configuration not stated) ?
S2 tox: inactive; TGFb SMAD3 inh: 10µM*; HepG2 viability: 1%; ATXN2 expr inh: 11%

Results for O=C1NC(=S)N/C1=C/c1cccc([N+](=O)[O-])c1 ?
S2 tox: inactive; TGFb SMAD3 inh: -22%; VP16 counter: 9%; RORgamma inh: -7%; HepG2 viability: -9%; ATXN2 expr inh: 7%

What do the screens show for `O=[N+]([O-])c1cccc(/C=N/n2c(COc3ccccc3)n[nH]c2=S)c1`?
S2 tox: inactive; TGFb SMAD3 inh: -6%; VP16 counter: inconclusive; RORgamma inh: 13µM*; HepG2 viability: -25%; ATXN2 expr inh: 1%

Results for O=C(CN1CCCN(S(=O)(=O)c2ccc(Br)cc2)CC1)Nc1cccc(C(F)(F)F)c1 ?
S2 tox: inconclusive; TGFb SMAD3 inh: 7.9µM*; HepG2 viability: -50%; ATXN2 expr inh: inconclusive

What do the screens show for `Cc1cc(Cl)ccc1NC(=S)NCc1ccccc1`?
S2 tox: inactive; TGFb SMAD3 inh: -29%; VP16 counter: 4%[0.365 µM]; RORgamma inh: 4µM*; HepG2 viability: -10%; ATXN2 expr inh: -6%

Results for CCOC(=O)C1(CCc2ccccc2)CCN(Cc2ccc(C(=O)OC)cc2)CC1 ?
S2 tox: inactive; TGFb SMAD3 inh: -6%; VP16 counter: -19%; RORgamma inh: 75%; HepG2 viability: 0%; ATXN2 expr inh: -36%

What do the screens show for `CCCC/C=C/[C@H](c1ccccc1)[C@H](CO)Cc1ccc([N+](=O)[O-])cc1`?
TGFb SMAD3 inh: inconclusive; VP16 counter: inconclusive; RORgamma inh: inconclusive; HepG2 viability: -16%

How did COC(=O)Cc1ccc(NC(=S)N2CCCC(CO)C2)cc1 (configuration not stated) do in these assays?
S2 tox: inconclusive; TGFb SMAD3 inh: 3%; VP16 counter: 7.9µM*; RORgamma inh: 11µM*; HepG2 viability: -8%; ATXN2 expr inh: -26%

What do the screens show for `CCC(=O)Nc1ccccc1-c1nc2ccccc2n(C(CC)C(=O)Nc2cccc(Cl)c2)c1=O` (configuration not stated)?
TGFb SMAD3 inh: 22%; HepG2 viability: 8%

How did CCOc1ccc(CNC(=S)N/N=C/c2ccncc2)cc1 do in these assays?
S2 tox: inconclusive; TGFb SMAD3 inh: -32%; VP16 counter: 13µM*; RORgamma inh: 10µM*; HepG2 viability: -33%

How did Cc1cc(O)c(C(C)C)cc1C1(c2cc(C(C)C)c(O)cc2C)OC(=O)c2ccccc21 do in these assays?
TGFb SMAD3 inh: 13µM*; VP16 counter: 13µM*; RORgamma inh: inconclusive; HepG2 viability: 14µM*; ATXN2 expr inh: inconclusive

What do the screens show for `Cc1ccnc(NC(=O)c2cc3cc(F)ccc3s2)c1`?
S2 tox: inactive; TGFb SMAD3 inh: 1%; VP16 counter: inconclusive; RORgamma inh: 3.2µM*; HepG2 viability: -7%; ATXN2 expr inh: 50%

How did COc1cccc(CC(=O)OCC(=O)Nc2nnc(-c3ccccc3)o2)c1 do in these assays?
S2 tox: inactive; TGFb SMAD3 inh: -18%; HepG2 viability: -22%; ATXN2 expr inh: 8%

Source: PubChem BioAssay
